Source: PubChem BioAssay (several laboratories)
PHOSPHO1 inh: PubChem AID 1565. Phosphoethanolamine/phosphocholine phosphatase (Homo sapiens), Q8TCT1. 290,000 tested, 1.1% active. inhibition, % at 13.3 µM. recombinant PHOSPHO1, absorbance phosphatase assay; in the data active means inhibition above about 60%
ALR H2O2 inh: inhibitors of human ALR sulfhydryl oxidase, primary screen, biochemical, H2O2 detection, HRP-luminol luminescence, single point | inhibition, % (test concentration not listed) | 290,000 tested, 3.8% active | AID 485317, 2010 | purified ALR, DTT oxidation;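 active means mean replicate inhibition above about 79%, with every replicate also reaching it, limit read from the data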
Target sequence (P55789 whole entry, looked up): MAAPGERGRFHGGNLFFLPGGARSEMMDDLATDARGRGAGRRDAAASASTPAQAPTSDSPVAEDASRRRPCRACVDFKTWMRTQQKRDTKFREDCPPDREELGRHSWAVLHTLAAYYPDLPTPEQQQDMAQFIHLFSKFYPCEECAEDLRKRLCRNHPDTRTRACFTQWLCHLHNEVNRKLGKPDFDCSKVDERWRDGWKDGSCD
A3G deaminase: APOBEC3G DNA deaminase inhibitors, primary screen, biochemical, fluorescence, single-stranded DNA substrate, uHTS; recombinant A3G, ssDNA deamination FAM/TAMRA fluorescence; inhibition, % at 20 µM; 330,000 tested, 0.28% active; AID 493012, 2011;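 active means inhibition of at least 40% at 20 µM, with no more than 30% in the related APOBEC3A deaminase screen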
Target sequence (Q9HC16 whole entry, looked up): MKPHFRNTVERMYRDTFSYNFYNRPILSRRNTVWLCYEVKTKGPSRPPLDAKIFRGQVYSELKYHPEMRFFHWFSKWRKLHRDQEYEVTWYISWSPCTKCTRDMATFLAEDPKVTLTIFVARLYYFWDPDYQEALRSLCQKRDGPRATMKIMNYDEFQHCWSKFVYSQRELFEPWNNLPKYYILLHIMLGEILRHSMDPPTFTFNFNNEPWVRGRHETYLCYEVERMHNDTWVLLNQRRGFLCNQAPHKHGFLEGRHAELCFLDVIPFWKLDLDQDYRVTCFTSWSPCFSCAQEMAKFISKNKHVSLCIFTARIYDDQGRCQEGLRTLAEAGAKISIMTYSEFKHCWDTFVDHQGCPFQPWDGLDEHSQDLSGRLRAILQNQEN
rCAG binder: binders of r(CAG) RNA repeats, primary screen, biochemical, fluorescence. r(CAG) RNA repeat, TO-PRO-1 dye displacement fluorescence. inhibition, % at 3 µM. 370,000 tested, 1.3% active. AID 651821, 2012;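 active means inhibition above the plate cutoff, the mean of all test compounds on that plate plus 3 SD, cut at about 35% in these data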;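 further: higher means more dye released from RNA so lower well fluorescence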
aDG glyco act: activators of alpha-DG glycosylation, primary screen, uHTS, Pro5-aDG cells, AlphaScreen | alpha-DG glycosylation AlphaScreen (IIH6); 0% Pro5, 100% B10-LARGE cell signal | activation, % at 10 µM | 360,000 tested, 0.22% active | AID 624168, 2012;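 active means activation of at least 8% versus controls, or a plate z-score of at least 8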;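 further: Pro5 are CHO cells carrying HIG-tagged alpha-DG that lacks glycosylation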
A3A deaminase: APOBEC3A ssDNA deaminase inhibitors, primary screen, selectivity assay for APOBEC3G inhibitor project, biochemical, FAM/TAMRA oligo cleavage fluorescence | DNA dC->dU-editing enzyme APOBEC-3A (Homo sapiens), P31941 | 330,000 tested, 0.41% active | inhibition, % at 20 µM | recombinant A3A, FAM/TAMRA ssDNA deamination fluorescence;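 active means at least 40% inhibition at 20 µM here, with at most 30% in a related deaminase screen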
A3A conf: APOBEC3A deaminase inhibitors, retest, confirmation, selectivity assay for APOBEC3G inhibitor project, biochemical, single concentration, fluorescence readout. shares compounds with A3A deaminase. recombinant A3A, ssDNA deaminase UDG fluorescence assay. inhibition, % at 20 µM. 1,400 tested, 63% active. AID 493151, 2011;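 active means inhibition reaching a set limit, 80% of the first screen's cutoff, at 20 µM in any replicate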
UDG A3A counter: E. coli UDG inhibitors, confirmation, counter-screen for APOBEC3A inhibitor project, biochemical, single concentration, fluorescence, FAM/TAMRA oligo; shares compounds with A3A deaminase; UDG counterscreen, FAM/TAMRA uracil oligo fluorescence; inhibition, % at 20 µM; 1,000 tested, under 10 active; call rule not given here
Of the large screens only hits and unclear results are named; the others gave an inactive call (follow-up assays come after a bar, where shown). An excerpt weighted towards active compounds, which were near 5.4% of everything screened.

CCOC(=O)N(C)c1c(CC)nc2c(OCc3cc(Cl)cc(Cl)c3)cccn12	none (no result: PHOSPHO1 inh, ALR H2O2 inh, A3G deaminase, A3A deaminase)
O=C1CCCC/C1=C\Nc1ccc(Cl)cn1	A3A deaminase 42 | A3A conf inactive
O=C(O)/C=C/C(=O)Nc1ccc(Oc2ccc(NC(=O)/C=C/C(=O)O)cc2)cc1	none (no result: ALR H2O2 inh, rCAG binder, aDG glyco act)
CC(C)CCn1c(N2CCCC2)nc2c1c(=O)n(C)c(=O)n2C	none
O=c1c2ccccc2sn1-c1cccc(Cl)c1	none (no result: PHOSPHO1 inh, ALR H2O2 inh, A3G deaminase, A3A deaminase)
COC(=O)C[C@H]1CC[C@@H]2[C@H](COc3ccc(NC(=O)c4cnccn4)cc3C(=O)N2C)O1	none (no result: PHOSPHO1 inh, ALR H2O2 inh, A3G deaminase, aDG glyco act, A3A deaminase)
C=CCNc1ccc2c(c1)OC[C@H](CC(C)C)NS2(=O)=O	none (no result: PHOSPHO1 inh, ALR H2O2 inh, A3G deaminase, aDG glyco act, A3A deaminase)
COc1ccc(N2CC(C(=O)Nc3nnc(SCC(=O)NC(C)(C)C)s3)CC2=O)cc1 (configuration not stated)	A3A deaminase 48 | A3A conf inactive
CCOC(=O)c1nn(-c2ccccc2)c(=O)c2c(N)scc12	none
CCCCCn1ccc(=N)cc1	PHOSPHO1 inh 93, A3A deaminase 62 | A3A conf 72 | UDG A3A counter inactive
CCCCN(C(=O)c1c(CC)noc1C)c1c(N)n(CCCC)c(=O)[nH]c1=O	A3A deaminase 44 (no result: PHOSPHO1 inh) | A3A conf inactive | UDG A3A counter inactive
Cc1c(NC(=O)c2cc(-n3cnnc3)ccc2Cl)cccc1-c1nc2ccccc2o1	A3A deaminase 46 | A3A conf 64 | UDG A3A counter inactive
NC(=S)N/N=C\c1ccccc1OCc1ccccc1	none
COc1ccccc1OCCSc1nnc(CNC(=O)c2ccco2)n1C	A3A deaminase 48 (no result: ALR H2O2 inh) | A3A conf inactive
Cc1ccc(Cn2cc(CN(C3CC3)S(=O)(=O)c3ccccc3Br)nn2)cc1	none (no result: PHOSPHO1 inh, ALR H2O2 inh, A3G deaminase, aDG glyco act, A3A deaminase)
COc1cc(C)c(NC(=O)C2CCN(S(=O)(=O)c3cccs3)CC2)cc1OC	A3A deaminase 57 (no result: PHOSPHO1 inh) | A3A conf 55 | UDG A3A counter inactive
COc1ccc(C2O[C@@H](C)[C@@H]3C(=O)N4CCc5c([nH]c6ccccc56)[C@@H]4C[C@@H]3N2C)cc1 (some centres not stated)	none (no result: PHOSPHO1 inh, ALR H2O2 inh, A3G deaminase, aDG glyco act, A3A deaminase)
CCN1C(=NCc2ccc(OC)cc2)N[C@@H](c2ccccc2)C(C(=O)OC)=C1C	A3A deaminase 92 | A3A conf 66 | UDG A3A counter inactive
O=C(O)c1cccc(-n2cccc2/C=C2\NC(=O)N(Cc3ccc(F)cc3)C2=O)c1	A3A deaminase 87 | A3A conf 74 | UDG A3A counter inactive
O=C(COc1ccccc1Cl)N1CCN(c2ccccn2)CC1	A3A deaminase 42 (no result: PHOSPHO1 inh) | A3A conf inactive
O=C1NC(=S)N(C(=O)c2ccc(F)cc2)/C1=C/c1cccnc1	none (no result: ALR H2O2 inh)
CCN(CC)CCCNC(=O)C1CCN(c2ncnc3c2sc2cccc(F)c23)CC1	A3A deaminase 48 | A3A conf inactive | UDG A3A counter inactive
CC(C)n1cc(CN2CCC(n3nccc3NC(=O)CCCc3ccccc3)CC2)cn1	none
C[n+]1ccccc1C1CCCC/C1=N\NC(N)=S (configuration not stated)	A3A deaminase 84 | A3A conf 55 | UDG A3A counter inactive
O=[N+]([O-])c1ccc(O)c(C=Nc2ccc3nc(-c4ccccc4)[nH]c3c2)c1	none
COc1ccc(CC(=O)Nc2nc(OCCN3CCCC3=O)cnc2-c2cccc(C(F)(F)F)c2)cc1	none (no result: PHOSPHO1 inh, ALR H2O2 inh, A3G deaminase, A3A deaminase)
CCN1C(=NCc2cc(OC)c(OC)c(OC)c2)N[C@@H](c2ccccc2)C(C(=O)OC)=C1C	A3A deaminase 45 (no result: PHOSPHO1 inh, rCAG binder) | A3A conf 68 | UDG A3A counter inactive
CCN1CCN(c2ccccc2NC(=O)c2ccc(-n3cccn3)cc2)CC1	A3A deaminase 46 (no result: PHOSPHO1 inh, ALR H2O2 inh) | A3A conf inactive
COc1ccc(N(CC(=O)N2CCCCCC2)S(=O)(=O)c2ccccc2[N+](=O)[O-])c(OC)c1	A3A deaminase 50 | A3A conf 62 | UDG A3A counter inactive
Cc1ccc(C(=O)NCc2ccco2)cc1Br	none
O=C(c1ccc(=O)oc1)N1CCOCC1	A3A deaminase 95 | A3A conf 84
Cc1cc(C(=O)O)ccc1-c1ccc(/C=C2\NC(=O)N(Cc3ccc(F)cc3)C2=O)o1	A3A deaminase 58 | A3A conf 44 | UDG A3A counter inactive
Nc1[nH]c(C(=O)c2ccc(Cl)cc2)c(-c2ccc(Br)cc2)c1C(=O)NCCc1c[nH]c2ccccc12	none (no result: PHOSPHO1 inh, ALR H2O2 inh, A3G deaminase, aDG glyco act, A3A deaminase)
COc1ccc2c(c1)c(=O)oc1cc(OCC(=O)N3CCc4ccccc4C3)ccc12	A3A deaminase 45 | A3A conf 71 | UDG A3A counter inactive
CN(C)/C=C/c1onc(-c2c(Cl)cccc2Cl)c1C#N	none
Cc1ccc(S(=O)(=O)Cc2ccc(C(=O)N3CCc4ccccc4C3)o2)cc1	A3A deaminase 41 | A3A conf 34 | UDG A3A counter inactive
O=C(C1CC1)n1ccc2ccc(-c3ccc4ccn(Cc5ccccc5)c4c3)cc21	none (no result: PHOSPHO1 inh, ALR H2O2 inh, A3G deaminase, aDG glyco act, A3A deaminase)
O=C(Nc1ccc(F)cc1)C1CCCO1 (configuration not stated)	none
O=C1NC(Cc2ccc(O)cc2)c2nc3cc(Cl)ccc3c(=O)n2-c2cc(Cl)ccc21 (configuration not stated)	none (no result: PHOSPHO1 inh, ALR H2O2 inh, A3G deaminase, A3A deaminase)
CCc1c(C(=O)Nc2ccccc2)c(C)[nH]c(=S)c1C#N	none
CC(C)(C)c1ccc(C#C[C@@H]2C=C[C@H](O)[C@@H](COC(=O)Nc3ccccc3)O2)cc1	none (no result: PHOSPHO1 inh, ALR H2O2 inh, A3G deaminase, aDG glyco act, A3A deaminase)
O=C(Nc1ccccc1N1CCN(c2ccc(F)cc2)CC1)c1ccccc1	none
CCN1CCN(c2ccc(S(=O)(=O)N3CCOCC3)cc2NC(=O)c2ccc(C(F)(F)F)cc2)CC1	A3A deaminase 60 (no result: PHOSPHO1 inh) | A3A conf inactive
COCc1ccc(C(=O)N2CCCC(Nc3ccc(F)c(F)c3)C2)s1 (configuration not stated)	none
C=CCN=C1NC(c2cccc(F)c2)C(C(=O)OC)=C(C)N1C (configuration not stated)	none (no result: PHOSPHO1 inh, ALR H2O2 inh, A3G deaminase, aDG glyco act, A3A deaminase)
OC(c1ccccc1)(c1ccccc1)C1CCN(CCCOc2ccc(-c3cncnc3)cc2)CC1	none (no result: PHOSPHO1 inh, ALR H2O2 inh, A3G deaminase, aDG glyco act, A3A deaminase)
N#CCC[C@@H]1CC[C@]2(CCCN(C(=O)c3cccnc3)C2)O1	none (no result: PHOSPHO1 inh, ALR H2O2 inh, A3G deaminase, aDG glyco act, A3A deaminase)
CCc1n(CC(O)COCc2ccccc2)c2ccccc2[n+]1C (configuration not stated)	A3A deaminase 58 (no result: ALR H2O2 inh) | A3A conf 79 | UDG A3A counter inactive
